JMJD2A Tudor inh = qHTS Assay for Inhibitors of JMJD2A-Tudor Domain. AlphaScreen JMJD2A-Tudor / H3K4me3 peptide binding. Potency, µM (top dose mostly 114 µM), for inactives: top-dose activity change, negative = inhibition, actives largely listed as inhibitors. 4.4% of 390,000 active. AID 504339, 2011; also: potency is read from the fitted curve at half-maximal effect; % is scaled to controls: 0 for no effect and ±100 for the full control effect; nearly all actives have a fitted effect of over 50% in size
PLK1 PBD block = qHTS for Inhibitors of PLK1-PDB (polo-like kinase 1 - polo-box domain): Primary Screen | Potency, µM, for the others: max response, negative = inhibition, most hits filed as inhibitors | Plk1 PBD binding of FITC phosphopeptide, fluorescence polarization | 2.8% of 360,000 active; also: potency is read from the fitted curve at half-maximal effect; series mostly up to about 57 µM; % is scaled to controls: 0 for no effect and ±100 for the full control effect; nearly all actives have a fitted effect of over 65% in size
HP1b binding inh = HTS for Inhibitors of HP1-beta Chromodomain Interactions with Methylated Histone Tails; Potency, µM (series often up to 114 µM), for inactives: top-dose activity change, negative = inhibition, most hits filed as inhibitors; 0.56% of 390,000 active; Chromobox protein homolog 1 (Homo sapiens), P83916; AlphaScreen HP1-beta / biotin-H3K9me3 peptide binding; also: potency is read from the fitted curve at half-maximal effect; nearly all actives have a fitted effect of over 70% in size
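HP1-beta protein (50 nM final) preincubated 30 min at room temperature with biotinylated H3(1-18)K9me3 peptide (50 nM) in PBS pH 7.4, 0.01% Tween-20, then compound added for 30 min. AlphaScreen streptavidin donor/nickel chelate acceptor beads (10 ug/mL final), 30 min dark, luminescence read.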
BAZ2B block = qHTS Assay for Inhibitors of BAZ2B; AlphaScreen BAZ2B-H3K14Ac peptide displacement; Potency, µM (doses to about 114 µM), for the others: at the top dose activity change, negative = inhibition, hits mostly inhibitors; 4.4% of 360,000 active; AID 504333, 2011; also: potency is read from the fitted curve at half-maximal effect; % is scaled to controls: 0 for no effect and ±100 for the full control effect; nearly all actives have a fitted effect of over 60% in size
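Compounds, titrated to a top concentration of 110 uM, were incubated 30 min at room temperature with preformed BAZ2B/acetyl-K14 H3 peptide complex (50 nM each). Proximity signal was measured by AlphaScreen after 20 min with beads.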
G9a inh = qHTS Assay for Inhibitors of Histone Lysine Methyltransferase G9a; G9a H3K9 monomethylation, AlphaScreen, 2 h; Potency, µM (doses to about 102 µM), for the others: top-dose activity, negative = inhibition, actives largely listed as inhibitors; 8.8% of 350,000 active; Histone-lysine N-methyltransferase EHMT2 (Homo sapiens), Q96KQ7; also: potency is read from the fitted curve at half-maximal effect; % is scaled to controls: 0 for no effect and ±100 for the full control effect; nearly all actives have a fitted effect of over 75% in size
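Quantitative HTS format: methyltransferase activity on a biotin-tagged H3K9 peptide is measured by AlphaScreen, using a rabbit anti-monomethyl-H3K9 antibody with streptavidin donor and anti-IgG acceptor beads. Final levels are 20 nM enzyme, 500 nM peptide, 20 uM SAM; 2 h RT.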
PI5P4K alpha inh = qHTS for Inhibitors of phosphatidylinositol 5-phosphate 4-kinase (PI5P4K); Phosphatidylinositol 5-phosphate 4-kinase type-2 alpha (Homo sapiens), P48426; PI5P4Kalpha enzyme, ADP-Glo luminescence, 60 min; active compounds read low; max response, %; 1.2% of 330,000 active; active = max response of -50% or lower; inconclusive = between -30% and -50%; inactive = -30% or higher; also: value at the top dose of about 77 µM; % is scaled to controls: 0 for no effect and ±100 for the full control effect
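Compounds were pin-transferred onto PI5P4Kalpha and substrate in HEPES pH 7.4 buffer with EGTA, CHAPS and 5% DMSO. ATP (5 microM final) started the reaction, which ran 60 minutes at room temperature before ADP-Glo detection.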
Numbers without * were called inactive; ? = inconclusive; . = not tested or not shown; ! = not active in a repeat; [ ] = remark or other dose. A selection: hits, their analogues and other compounds. The true share with any hit is near 12%. Unless noted, calls follow the shape of the dose curve; as a rule, active = well fitted curve in the direction sought with a large enough effect; inconclusive = small, poorly fitted or top-dose-only effect, or another doubt; inactive = no such curve, though single readings can be large; an effect the other way counts as inactive or inconclusive.

SMILES | JMJD2A Tudor inh | PLK1 PBD block | HP1b binding inh | BAZ2B block | G9a inh | PI5P4K alpha inh
CCOc1ccc(NC(=O)c2cnccn2)cc1 | 17% | -1% | 22% | -1% | -3%[59 µM] | 1
CCOC(=O)c1[nH]c(C)c(CCC(=O)O)c1C | -16% | 0% | 8% | -1% | 11%[12.7 µM] | 9
COc1ccc(OC(C)C(=O)Nc2cccc(OC)c2)cc1 (stereo not drawn) | -2% | -6% | 69% | -1% | -38%[12.7 µM] | 1
C[C@@H](C(=O)O)[C@H]1C[C@]1(C)[C@H](NC(=O)OCc1ccccc1)c1ccccc1 | -17% | -12% | 19% | -10% | 79µM* | -3
Cc1cc(C)cc(OCCN2CCOCC2)c1 | 28µM* | 0% | ? | -31% | 11µM* | 7
CCCN(CCC)c1ccc(CC(=O)NC(C)Cc2ccccc2)cc1 (stereo not drawn) | ? | -5% | -36% | ? | 10µM* | 11
COc1ccc2[nH]cc(CCNc3ncncc3-c3c(C)noc3C)c2c1 | . | . | . | . | -7%[0.501 µM] | .
CC1(C(=O)Nc2ccc(F)cc2F)CCN1C(=O)Cc1ccccc1 (stereo not drawn) | . | -9% | . | . | . | 3
COc1ccc(CC(=O)NCc2n[nH]c(=S)n2-c2ccccc2OC)cc1 | 14µM* | -9% | 52% | . | 35µM* | 3
Cc1ccc(S(=O)(=O)CNC(=S)c2cccc(C)c2)cc1 | -31% | ? | ? | -7% | 10µM* | .
N#CC1=C(N)NC(=S)C(C(N)=O)C1c1ccc(Cl)cc1Cl (stereo not drawn) | ? | 19µM* | 3% | -29% | ? | ?
C=CCn1c(=O)[nH]c2nc3cc(N=CN(C)C)c(C)cc3nc2c1=O | 2% | ? | 37% | 1% | ? | 3
COCCCNC(=S)Nc1ccc(S(=O)(=O)Nc2cc(OC)nc(OC)n2)cc1 | ? | -6% | 22% | -4% | -13% | -4
COc1ccc(C2c3ccc4ccccc4c3Oc3ncn4nc(Cc5ccccc5)nc4c32)cc1OC (stereo not drawn) | -5% | 1% | 9% | -9% | 7.1µM* | 0
COc1ccc(CNC(=O)c2ccc3ccccc3n2)cc1 | 9% | -2% | 43% | 8% | 44% | 0
CC1CCN(c2oc(-c3ccc(COc4ccc(Cl)cc4)o3)nc2C#N)CC1 | ? | . | 17% | ? | ? | .
O=S(=O)(c1ccc(-c2n[nH]c(=S)o2)cc1)N1CCCC1 | -11% | -19% | 3% | -15% | 35µM* | -83*
CC(=O)Oc1cccc2c1C(=O)c1c(OC(C)=O)cc(C(=O)O)cc1C2=O | ? | ? | 18% | ? | 3.5µM* | -76*
Cc1ccccc1NC(=O)c1c(C)oc2ccc(O)c(CN3CCN(C)CC3)c12 | -25% | . | 7% | -10% | -34%[59 µM] | .
Fc1ccc2[nH]c(-c3cccs3)cc2c1 | -10% | . | 12% | -5% | 5%[59 µM] | .
NC(=O)c1ccc(SCC(=O)OCC(=O)N2CCCC2=O)c([N+](=O)[O-])c1 | -10% | -18% | 14% | 5% | 50µM* | -5
NC(=O)c1ncn([C@@H]2O[C@H](CNCc3ccc(OCC(=O)Nc4ccccn4)cc3)[C@@H](O)[C@H]2O)n1 | 1% | -5% | 31% | . | . | -2
Cc1ccc2c(c1)/C(=C/c1ccc(F)cc1)C(=O)N2 | ? | -16% | -6% | -34% | -24% | -5
Cc1ccccc1S(=O)(=O)Cc1ccc(C(=O)NC2CCCCC2)o1 | ? | 21µM* | -1% | -1% | 3% | -7
Oc1ccc(-c2csc(Nc3ncccn3)n2)cc1O | 28µM* | -15% | 71µM* | . | 2.2µM* | -17
SMILES | JMJD2A Tudor inh | PLK1 PBD block | HP1b binding inh | BAZ2B block | G9a inh | PI5P4K alpha inh
S=C(NCc1ccccc1)C(=S)NCc1ccccc1 | 35µM* | ? | ? | . | . | 6
CCc1ccccc1NC(=O)c1cnc(N2CCCCC2)c2ccccc12 | -1% | . | 30%[57 µM] | 7% | 22%[59 µM] | .
COc1ccc2c(c1)C(=O)C1NC(=O)NC(=O)C1(Br)N2 (stereo not drawn) | -5% | 3% | 20%[57 µM] | . | . | 1
COc1cc(C(=O)N2CCN(Cc3ccc4c(c3)OCO4)CC2)cc(OC)c1OC | 0.89µM* | 7% | ? | 79µM* | 20µM* | -2
S=C(NCCCc1cnc[nH]1)NCCCN(Cc1ccc(Cl)cc1)c1cc(-c2ccccc2)ccn1 | 56µM* | . | ? | . | . | .
O=C1C2C3C=CC(CC3)C2C(=O)N1/N=C/c1c(O)ccc2ccccc12 (stereo not drawn) | -7% | -7% | 19% | -5% | 25µM* | 4
Cc1cc(NN)nc(NS(=O)(=O)c2ccccc2)n1 | ? | -12% | 8% | 14% | 32µM* | 6
C[C@H]1CN([C@@H](C)CO)S(=O)(=O)c2ccc(/C=C/c3ccccc3)cc2O[C@H]1CN(C)C(=O)NC1CCCCC1 | . | 2% | . | . | . | -2
CC(C)C[C@@H](CO)N1CCN(CC(C)C)CCC1=O | -11% | -4% | 25% | 1% | 1% | 2
CCCCc1nn2c(=O)cc(COC(=O)CNC(=O)COc3ccc(C)cc3)nc2s1 | -7% | . | 24% | -2% | 16%[59 µM] | .
CC(=O)/C(N=Nc1c(C)n(C)n(-c2ccccc2)c1=O)=C(\C)O | -4% | 1% | 49% | ? | -8% | -1
c1ccc2[nH]c(-c3ccnc4ccccc34)nc2c1 | -13% | -1% | 40% | ? | 8.9µM*! | 1
Cc1ccc(NC(=O)CCC(=O)c2cc(C)sc2C)nc1 | -31% | -5% | 12% | -31% | ? | -25

Screening results from PubChem BioAssay.
